Screening data (PubChem)
An excerpt weighted towards active compounds, which were near 3.1% of everything screened.
Peg3 prom inh = reduces Peg3 promoter-driven luciferase expression in HeLa; HeLa PEG-Prom luciferase reporter, luminescence, overnight; inhibition, % at 20 µM; hit rate 1.7% among 360,000; AID 588405;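 active means inhibition of at least 50% at 20 µM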
PPC-1+TRAIL kill = compounds killing PPC-1 cancer cells with TRAIL present (potentiator screen, no TRAIL-free arm). PPC-1 cells + TRAIL, ATPLite viability luminescence. cell killing (% activity), % at 4 µM or 5 µM. hit rate 0.41% among 220,000. AID 1443;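 active means cell killing above 50% in the first pass at 4 µM, then a duplicate retest at 5 µM averaging 50% or more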
HIF-2a inh = HIF-2a inhibition. 786-0 RCC cells HIF-2a reporter, luciferase luminescence, overnight. inhibition, % at 18.8 µM. hit rate 0.72% among 360,000. AID 624352;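 active means inhibition of the luminescence signal of 40% or more relative to plate controls, in a single-dose primary screen at 18.75 µM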
KKLEB tox = CF airway cell cytotoxicity counter-screen. KKLEB CF airway cells viability, ATPlite luminescence, overnight; active compounds read low; cells stimulated with P. aeruginosa culture filtrate. hit rate 0.36% among 360,000. activity change (cytotoxicity), % at 5 µM. AID 602141;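 active means corrected activity change at or below -50% at 5 µM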
CF NFkB inh = cystic fibrosis NF-kB activation inhibition; inhibition, % at 5 µM; hit rate 0.86% among 360,000; KKLEB NF-kB-GFP reporter, PAF-induced, GFP fluorescence overnight;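 active means at least 50% inhibition at 5 µM, scaled per plate between neutral and stimulator controls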;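 further: PAF is a Pseudomonas aeruginosa culture filtrate used as stimulus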
C8 TRAIL sens = sensitizes caspase-8 expressing cells to TRAIL. NB7+C8 cells + TRAIL, ATPlite viability luminescence. inhibition (viability loss, TRAIL sensitization), % at 10 µM. hit rate 1% among 360,000;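 active means compounds causing at least 50% loss of cell viability in the single-dose screen, relative to plate controls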
PPC-1 tox = kills PPC-1 cells | shares compounds with PPC-1+TRAIL kill | AID 1447 | hit rate 50% among 1,200 | cytotoxicity, % at 5 µM | PPC-1 viability, ATPlite luminescence, overnight;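 active means reconfirmed compounds whose average cytotoxicity reaches 50% or more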
Numbers stand for hits; n = inactive; x = no result shown.

SMILES | Peg3 prom inh | PPC-1+TRAIL kill | HIF-2a inh | KKLEB tox | CF NFkB inh | C8 TRAIL sens | PPC-1 tox
CCOC(=O)N1CCC(NC(=O)c2ccc3c(c2)N=C(CC)c2cc(C)ccc2S3)CC1 | n | x | n | n | n | n | x
COc1cc(OC)c2c(-c3ccccc3)cc(=O)oc2c1C(CCN1CCCC(C)C1)c1ccc2c(c1)OCO2 (configuration not stated) | n | n | n | n | n | n | x
CCn1cc(CN2CCCC(C(=O)Nc3cccc(-c4cc5ccccc5[nH]4)c3)C2)c(C)n1 (configuration not stated) | n | x | n | n | n | n | x
COc1ccc(-c2cn3c(C)c(C(=O)Nc4ccncc4)sc3n2)cc1 | n | n | n | n | n | n | x
COc1ccc(-c2cn3cc(C)ccc3n2)cc1F | n | 74 | n | n | n | 73 | 74
O=C(Nc1cccc(S(=O)(=O)C(F)F)c1)c1ccc(S(=O)(=O)N2CCOCC2)cc1 | n | n | n | n | n | n | n
CC(C)C[C@H]1CNC(=S)N1CC1CCCN1C[C@H](Cc1ccc(O)cc1)N1C[C@H](Cc2ccccc2)N(CC2CCCCC2)C1=S (some centres not stated) | n | x | n | n | n | n | x
COc1ccc2c(c1)/C(=N/N1C(=O)c3ccccc3C1=O)C(=O)N2 | x | n | x | x | x | x | x
COc1ccc(N2CCN(c3nc(=S)n(-c4ccccc4)c(C)c3C(C)=O)CC2)cc1 | n | n | n | n | n | n | n
Cc1ccc(-n2[nH]c(C)c(C=Nc3ccc4[nH]c(=O)[nH]c4c3)c2=O)cc1 | n | n | n | n | n | n | x
O=C(Nc1cccc(-c2cscn2)c1)C1CCN(Cc2ccccn2)CC1 | n | x | n | n | n | n | x
Cc1cc(N2CCN(c3ccccc3)CC2)n2ncnc2n1 | n | n | n | n | n | n | x
Cc1ccc(NC(=S)NNc2ncc(C(F)(F)F)cc2Cl)c(C)c1 | n | n | n | n | n | n | x
O=S(=O)(c1ccc(Nc2ccc(-c3ccc4c(c3)OCCO4)nn2)cc1)N1CCCC1 | n | n | n | n | n | n | x
Cc1ccc(C(C)C)cc1C(=O)CC1(O)C(=O)N(C)c2ccccc21 (configuration not stated) | n | n | n | n | n | n | n
Cc1cc(N2CC(=O)N(CCc3ccccc3)C(=O)C2)n2ncnc2n1 | n | n | n | n | n | n | n
O=C(NCCCN1CCCC1)c1cc2c(Cl)nc3ccccc3c2s1 | n | n | n | n | n | n | x
N=c1c2c(n(Cc3ccc([N+](=O)[O-])cc3)c3c1CCC3)CCCC2 | n | n | n | n | n | n | x
Cc1ccc(NC(=O)c2c(C)noc2C)cc1 | n | n | n | n | n | n | n
C=CCn1c(C)cc(C(=O)Cn2nc(C(=O)O)c3ccccc3c2=O)c1C | n | n | n | n | n | 78 | n
COc1ccc2[nH]c3nc(SC(C)C)nnc3c2c1 | n | 58 | n | n | n | 63 | 56
Cc1ccc(NC(=O)CCC(=O)NNC(=O)c2ccccc2[N+](=O)[O-])c(C)c1 | n | n | n | n | n | n | n
O=C(Nc1ccccc1C(=O)N/N=C/c1ccncc1)c1ccccc1 | n | 80 | n | n | n | 89 | 82
O=C1CC(c2ccc3c(c2)OCO3)c2cc3c(cc2N1)OCCO3 (configuration not stated) | n | n | n | n | n | n | n
COc1ccc(NC(=O)O/N=C/c2c(C)nn(C(C)(C)C)c2C)cc1 | n | 72 | n | n | n | n | 74
SMILES | Peg3 prom inh | PPC-1+TRAIL kill | HIF-2a inh | KKLEB tox | CF NFkB inh | C8 TRAIL sens | PPC-1 tox
COc1ccc(-c2nsc(C(=O)N(c3ccc(F)cc3)C(C(=O)NC3CCCC3)c3ccc(OC)cc3)c2N)cc1 (configuration not stated) | n | n | n | n | n | n | n
COc1ccc(N2CCN(c3cncc(C)n3)CC2)cc1 | n | x | n | n | n | n | x
NS(=O)(=O)c1cccc(NC(=O)c2cc3ccccc3o2)c1 | n | n | n | n | n | 63 | n
COC(=O)c1ccc(OCC(=O)c2ccc(O)cc2O)cc1 | n | n | n | n | n | n | n
COc1ccc(N/N=C/c2c(C(=O)O)ccc3ccccc23)cc1 | n | n | n | n | n | n | n
Cc1ccc(N/C=C/C(=O)c2cccs2)cc1C | n | 71 | n | n | n | 78 | 71
C[C@H](CO)N1C[C@H](C)[C@@H](CN(C)S(=O)(=O)c2ccccc2C#N)OCc2cn(nn2)CCCC1=O | n | x | n | n | n | n | x
CC1=CN2C(=N)/C(=C/c3ccc(Sc4ccc(C)cc4)o3)C(=O)N=C2S1 | n | n | n | n | n | n | x
